From PubChem BioAssay (NCI)
Compounds without any hit were thinned out: in the full panel of roughly 83,000, 20% have a hit.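 48-hour exposure, single concentration, 96-well plates; percent growth endpoint where 0 means no net growth. Active: below 10.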 Unmarked numbers belong to inactive results. Active and inactive are the calls of the source.

system: HL-60(TB) leukemia; assay: NCI-60 one-dose screen, 48 h (100 = growth as untreated, 0 = no growth, -100 = all killed); settings: 10 µM unless noted

Row | SMILES | growth
1 | CN1C(=O)N(C)C2SC(N/N=C/c3cccs3)=NC21 (stereo unspecified) | -19.5% (active)
2 | Nc1nn2c(-c3cc4cc(Br)ccc4oc3=O)ccnc2c1N=Nc1ccccc1 | 92.7%
3 | CC(=O)Nc1ccc(-c2cn(-c3cccc(C(=O)Nc4ccc(N5CCN(C)CC5)cc4)c3)nn2)cn1 | 64.6%
4 | O=C(c1ccc(Cl)cc1)C1[C@H](c2ccccc2Br)[C@@H](c2ccccc2)NC12C(=O)Nc1ccccc12 (stereo partly specified) | -2.22% (active)
5 | Cc1ccc(F)cc1N/C=c1\s/c(=C(\C#N)C(=O)Nc2ccccc2)n(-c2ccccc2)c1=O | 111%
6 | COc1ccc(C(=O)CSc2nnc(-c3c[nH]c4ccccc34)n2-c2ccccc2)cc1 | 81.3%
